What all share (parameters): scale not given: direction of the effect not stated beside the values
Test [1] addresses Protein translocase subunit SecA (Escherichia coli (strain K12)) (UniProt P10408). Briefly: Assay to Identify E. coli SecA ATPase Inhibitors. In kind it is functional. Conditions: 30 µM.
For test [2], the target named is T1, Ubiquitin-activating enzyme e1, putative (Leishmania donovani (strain BPK282A1)) (UniProt E9BSI1).
T1 sequence (whole entry): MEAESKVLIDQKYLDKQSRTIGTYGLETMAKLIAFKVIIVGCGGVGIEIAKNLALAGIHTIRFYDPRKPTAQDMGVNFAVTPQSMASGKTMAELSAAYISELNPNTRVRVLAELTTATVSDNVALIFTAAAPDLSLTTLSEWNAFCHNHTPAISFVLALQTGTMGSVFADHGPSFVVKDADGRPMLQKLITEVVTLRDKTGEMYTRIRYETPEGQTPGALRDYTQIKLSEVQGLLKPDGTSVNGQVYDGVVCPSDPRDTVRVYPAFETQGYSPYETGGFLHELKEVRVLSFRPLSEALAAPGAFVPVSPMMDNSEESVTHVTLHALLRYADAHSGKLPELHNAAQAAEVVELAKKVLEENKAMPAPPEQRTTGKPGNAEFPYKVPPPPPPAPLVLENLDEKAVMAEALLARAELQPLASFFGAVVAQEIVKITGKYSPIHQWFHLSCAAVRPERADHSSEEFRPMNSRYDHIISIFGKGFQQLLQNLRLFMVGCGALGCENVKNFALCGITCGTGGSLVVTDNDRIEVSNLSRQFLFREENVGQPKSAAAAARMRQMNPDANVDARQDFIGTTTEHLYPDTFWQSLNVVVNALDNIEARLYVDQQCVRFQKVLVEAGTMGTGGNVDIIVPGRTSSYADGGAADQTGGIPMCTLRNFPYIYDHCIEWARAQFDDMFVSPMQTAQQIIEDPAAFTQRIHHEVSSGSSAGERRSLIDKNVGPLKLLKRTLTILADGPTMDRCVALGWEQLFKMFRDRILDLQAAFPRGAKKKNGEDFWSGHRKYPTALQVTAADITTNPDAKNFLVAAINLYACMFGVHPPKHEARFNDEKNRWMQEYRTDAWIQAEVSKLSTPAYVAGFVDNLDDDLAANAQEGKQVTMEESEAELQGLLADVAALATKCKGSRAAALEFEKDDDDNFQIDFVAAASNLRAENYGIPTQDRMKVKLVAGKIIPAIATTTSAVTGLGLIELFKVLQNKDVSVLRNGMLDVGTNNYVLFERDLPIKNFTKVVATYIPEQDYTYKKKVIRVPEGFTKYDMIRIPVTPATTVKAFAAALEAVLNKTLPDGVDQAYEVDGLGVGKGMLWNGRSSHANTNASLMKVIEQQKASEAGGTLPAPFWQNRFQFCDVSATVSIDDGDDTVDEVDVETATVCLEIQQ
Briefly: Leishmania donovani Ubiquitin Activating Enzyme (LdE1). Type of test: functional. The note with it: 30 µM.

Test [3] addresses AMP-activated protein kinase, AMPK (Homo sapiens) (UniProt P54646+O43741+P54619+Q9UGJ0+Q9Y478+Q13131+Q9UGI9). As to the kind of experiment: AMP-dependent Kinase enzyme assay. An in vitro enzyme assay that detects ADP turnover that is directly proportional to AMPK activity. This uses naive AMPK that is activated during the assay with MK-8722. Type of test: functional. The note with it: 30 µM.

Test [4] addresses Sialic acid-binding Ig-like lectin 9 (Homo sapiens) (UniProt Q9Y336). Briefly: Hs-Siglec9 ALPHAscreen SOP 20170721. The note with it: 10 µM. In general terms: Alpha assays give light when donor and acceptor beads are brought close together.
Test [5] relates to Trypanosoma cruzi. Briefly: Trypanosoma cruzi phosphomannomutase and mannose-1-phosphate guanylyltransferase assay. Conditions: 10 µM. Type of test: functional.
Test [6] addresses T2, Arginase-2, mitochondrial (Homo sapiens) (UniProt P78540).
T2 sequence (whole entry): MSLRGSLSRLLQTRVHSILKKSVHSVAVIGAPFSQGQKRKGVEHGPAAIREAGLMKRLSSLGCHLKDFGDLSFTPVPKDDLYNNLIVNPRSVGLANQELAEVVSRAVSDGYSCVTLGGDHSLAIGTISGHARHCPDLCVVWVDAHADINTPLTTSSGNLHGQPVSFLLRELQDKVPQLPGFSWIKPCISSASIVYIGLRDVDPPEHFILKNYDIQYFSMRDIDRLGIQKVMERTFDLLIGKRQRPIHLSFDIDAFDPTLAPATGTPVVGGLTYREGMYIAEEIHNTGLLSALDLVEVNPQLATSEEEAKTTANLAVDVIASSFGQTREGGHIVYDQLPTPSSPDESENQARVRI
As to the kind of experiment: in vitro enzyme assay to detect the production of urea directly proportional to the activity of Arginase II. Note: in the data most compounds retested in dose-response had high values. In kind it is functional. The note with it: 33.3 µM.

In test [7] the target is T3, Proteasome subunit beta (Trypanosoma cruzi) (UniProt O96673).
T3 sequence (whole entry): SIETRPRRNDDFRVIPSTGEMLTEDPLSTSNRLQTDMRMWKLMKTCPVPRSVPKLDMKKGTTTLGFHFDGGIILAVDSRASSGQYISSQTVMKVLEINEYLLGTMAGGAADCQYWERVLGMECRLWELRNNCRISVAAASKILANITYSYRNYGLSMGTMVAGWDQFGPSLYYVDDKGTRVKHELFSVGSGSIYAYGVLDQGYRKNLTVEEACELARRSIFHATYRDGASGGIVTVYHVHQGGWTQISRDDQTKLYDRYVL
Briefly: Trypanosoma cruzi proteasome chymotrypsin-like activity (TcProtChymo) assay. Note: in the data most compounds retested in dose-response had high values. In kind it is functional. The note with it: 9.37 µM.

The species entered for test [8] is Homo sapiens. As to the kind of experiment: To identify inhibition of the IFN signalling (Jak-Stat) pathway via expression of an eGFP reporter gene under the control of an IFN-stimulated response element (ISRE) containing MxA promoter. Type of test: functional. The note with it: 30 µM.
Test [9] has as its target T4, Tyrosyl-tRNA synthetase, putative (Trypanosoma cruzi (strain CL Brener)) (UniProt Q4DSP6).
T4 sequence (whole entry): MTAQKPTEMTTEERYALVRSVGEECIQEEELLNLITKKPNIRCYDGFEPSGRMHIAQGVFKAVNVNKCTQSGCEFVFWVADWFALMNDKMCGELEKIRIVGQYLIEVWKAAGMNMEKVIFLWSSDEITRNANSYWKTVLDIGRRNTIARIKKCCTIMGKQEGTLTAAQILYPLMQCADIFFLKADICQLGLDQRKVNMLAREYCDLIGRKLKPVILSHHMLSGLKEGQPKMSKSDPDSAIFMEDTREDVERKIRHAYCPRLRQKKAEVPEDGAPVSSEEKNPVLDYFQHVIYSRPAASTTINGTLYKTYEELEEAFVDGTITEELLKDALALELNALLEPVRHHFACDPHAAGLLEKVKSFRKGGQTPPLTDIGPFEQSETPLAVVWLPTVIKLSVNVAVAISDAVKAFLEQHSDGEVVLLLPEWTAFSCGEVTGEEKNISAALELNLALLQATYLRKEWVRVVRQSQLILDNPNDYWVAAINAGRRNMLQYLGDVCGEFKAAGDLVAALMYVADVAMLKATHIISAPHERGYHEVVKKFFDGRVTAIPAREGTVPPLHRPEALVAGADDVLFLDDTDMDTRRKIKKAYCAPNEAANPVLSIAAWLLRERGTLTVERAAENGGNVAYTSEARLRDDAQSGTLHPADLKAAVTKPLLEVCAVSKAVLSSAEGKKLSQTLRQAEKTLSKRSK
Briefly: Trypanosoma cruzi tyrosyl tRNA synthetase (TcYRS) _High Tyrosine SOP. Note: in the data most compounds retested in dose-response had high values. Type of test: functional. Conditions: 30 µM.

Test [10] deals with T4, Tyrosyl-tRNA synthetase, putative (Trypanosoma cruzi (strain CL Brener)). As to the kind of experiment: Trypanosoma cruzi tyrosyl tRNA synthetase (TcYRS) SOP. Type of test: functional. Conditions: 30 µM.
Test [11] addresses Chromo domain-containing protein 1 (Saccharomyces cerevisiae (strain ATCC 204508 / S288c) (Baker's yeast)) (UniProt P32657). Briefly: ScCHD-1 Enzyme Inhibition Assay. Note: in the data most compounds retested in dose-response had high values. In kind it is functional. Conditions: 30 µM.

For some of these results: Results with a measured potency or affinity are listed apart.

Chain of Protein translocase subunit SecA (Escherichia coli (strain K12)) (P10408 whole entry): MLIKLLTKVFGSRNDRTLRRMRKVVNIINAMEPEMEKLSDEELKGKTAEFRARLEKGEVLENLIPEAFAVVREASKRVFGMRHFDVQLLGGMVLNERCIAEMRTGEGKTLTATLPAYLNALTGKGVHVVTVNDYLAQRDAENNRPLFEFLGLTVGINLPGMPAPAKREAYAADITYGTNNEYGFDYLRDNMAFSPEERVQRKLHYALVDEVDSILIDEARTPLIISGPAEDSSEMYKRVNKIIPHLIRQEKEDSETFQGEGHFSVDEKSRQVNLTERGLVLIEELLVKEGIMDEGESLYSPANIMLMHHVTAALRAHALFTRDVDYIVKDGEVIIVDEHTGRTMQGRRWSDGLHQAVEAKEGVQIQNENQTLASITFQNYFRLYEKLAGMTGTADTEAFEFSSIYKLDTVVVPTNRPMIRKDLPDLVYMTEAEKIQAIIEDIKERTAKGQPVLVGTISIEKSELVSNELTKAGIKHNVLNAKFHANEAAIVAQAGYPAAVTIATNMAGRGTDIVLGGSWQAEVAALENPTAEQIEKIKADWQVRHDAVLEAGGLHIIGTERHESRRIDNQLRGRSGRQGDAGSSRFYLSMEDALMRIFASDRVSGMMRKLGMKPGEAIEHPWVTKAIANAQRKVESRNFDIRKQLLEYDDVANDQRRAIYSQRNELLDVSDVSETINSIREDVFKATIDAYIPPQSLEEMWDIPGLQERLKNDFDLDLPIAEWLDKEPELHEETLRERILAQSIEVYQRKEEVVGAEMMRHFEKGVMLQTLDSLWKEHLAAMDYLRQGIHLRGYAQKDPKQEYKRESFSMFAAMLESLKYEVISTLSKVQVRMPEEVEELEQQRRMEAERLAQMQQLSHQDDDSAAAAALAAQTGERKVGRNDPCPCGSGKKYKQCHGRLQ
Chain of Sialic acid-binding Ig-like lectin 9 (Homo sapiens) (Q9Y336 whole entry): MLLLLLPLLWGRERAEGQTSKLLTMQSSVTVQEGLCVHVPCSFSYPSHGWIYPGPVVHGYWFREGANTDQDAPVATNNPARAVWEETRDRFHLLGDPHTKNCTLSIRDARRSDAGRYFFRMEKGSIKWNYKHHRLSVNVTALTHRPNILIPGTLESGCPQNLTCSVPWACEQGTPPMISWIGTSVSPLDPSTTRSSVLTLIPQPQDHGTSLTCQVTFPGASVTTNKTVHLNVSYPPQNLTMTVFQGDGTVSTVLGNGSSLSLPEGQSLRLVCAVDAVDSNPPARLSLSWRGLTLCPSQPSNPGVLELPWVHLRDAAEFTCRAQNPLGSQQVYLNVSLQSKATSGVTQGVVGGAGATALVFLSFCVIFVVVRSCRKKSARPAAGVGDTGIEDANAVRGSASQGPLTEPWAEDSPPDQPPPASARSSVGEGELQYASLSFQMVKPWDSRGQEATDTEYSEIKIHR
Chain of Chromo domain-containing protein 1 (Saccharomyces cerevisiae (strain ATCC 204508 / S288c) (Baker's yeast)) (P32657 whole entry, the tested form may be a part): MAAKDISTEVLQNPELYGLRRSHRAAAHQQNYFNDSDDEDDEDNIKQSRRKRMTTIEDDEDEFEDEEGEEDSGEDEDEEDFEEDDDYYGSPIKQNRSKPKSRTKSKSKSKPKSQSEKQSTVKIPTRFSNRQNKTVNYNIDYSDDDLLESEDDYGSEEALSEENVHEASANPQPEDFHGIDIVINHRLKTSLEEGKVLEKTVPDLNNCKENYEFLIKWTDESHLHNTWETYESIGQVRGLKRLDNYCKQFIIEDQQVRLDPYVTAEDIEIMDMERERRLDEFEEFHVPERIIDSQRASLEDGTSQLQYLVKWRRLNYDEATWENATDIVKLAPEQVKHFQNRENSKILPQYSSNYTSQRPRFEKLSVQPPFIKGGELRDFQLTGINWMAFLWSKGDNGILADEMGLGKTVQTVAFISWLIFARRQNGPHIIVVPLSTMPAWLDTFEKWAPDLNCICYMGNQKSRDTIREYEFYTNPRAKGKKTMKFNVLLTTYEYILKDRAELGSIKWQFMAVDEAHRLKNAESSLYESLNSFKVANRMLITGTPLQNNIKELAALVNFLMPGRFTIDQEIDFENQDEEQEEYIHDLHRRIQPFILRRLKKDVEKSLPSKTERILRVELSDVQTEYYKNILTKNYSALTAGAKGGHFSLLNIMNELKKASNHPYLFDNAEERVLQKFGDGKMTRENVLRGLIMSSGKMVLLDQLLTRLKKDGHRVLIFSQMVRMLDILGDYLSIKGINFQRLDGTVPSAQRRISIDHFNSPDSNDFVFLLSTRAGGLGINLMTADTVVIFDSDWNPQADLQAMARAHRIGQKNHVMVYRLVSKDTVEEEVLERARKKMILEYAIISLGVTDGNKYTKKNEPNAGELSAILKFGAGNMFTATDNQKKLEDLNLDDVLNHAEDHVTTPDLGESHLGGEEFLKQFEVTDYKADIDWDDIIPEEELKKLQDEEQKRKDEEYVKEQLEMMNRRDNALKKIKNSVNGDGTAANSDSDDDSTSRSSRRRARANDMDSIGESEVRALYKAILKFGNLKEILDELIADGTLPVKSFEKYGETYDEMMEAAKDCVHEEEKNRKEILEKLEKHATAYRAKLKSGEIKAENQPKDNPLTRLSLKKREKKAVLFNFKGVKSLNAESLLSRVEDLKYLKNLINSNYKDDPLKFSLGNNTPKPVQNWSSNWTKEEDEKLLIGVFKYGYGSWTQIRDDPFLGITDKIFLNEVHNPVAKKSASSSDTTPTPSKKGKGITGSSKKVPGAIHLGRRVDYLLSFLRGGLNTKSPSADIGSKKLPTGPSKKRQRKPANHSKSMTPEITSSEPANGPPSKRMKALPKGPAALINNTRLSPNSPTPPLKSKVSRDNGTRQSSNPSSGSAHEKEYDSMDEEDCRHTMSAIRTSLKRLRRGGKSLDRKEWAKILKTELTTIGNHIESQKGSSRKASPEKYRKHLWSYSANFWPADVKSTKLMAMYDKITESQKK

With `COc1cc2cc(C(=O)O)n(C)c2cc1OC`, the Percent Effect is -4.26% in [1]; -4% in [2]; 7.45% in test [3]; 10.6% in [4]; -0.982% in test [5]; -10% in test [6]. The Percent Effect in [7] was 9.61%; in [8], -15.2%; in test [9], 4.23%; in [10] it was 0%; in test [11] it was -6.18%.

Turning to `Cc1nc2c(c(N3CC=CC3)n1)CCN(Cc1ccoc1)CC2`, the Percent Effect was -7.04% in test [1]; 5.2% in test [2]; 2.16% in test [3]; 4.88% in [4]; -1.87% in test [5]; 1.38% in test [6]. For the same compound, the Percent Effect in [7] is 9.65%; in test [8], -16.9%; in [9] it was 3.23%; in [10], 8.64%; in test [11], 1.68%.

`Cc1nc(C2CCCN2C(=O)c2cc3c(s2)CCCC3)no1` (stereo not drawn): the Percent Effect is -3.05% in [1]; 0% in test [2]; 2.69% in test [3]; 3.43% in test [4]; 3.95% in test [5]; 4.98% in test [6]. In addition, the Percent Effect in test [7] was 3.51%; in [8] it was 5.26%; in [9], -0.49%; in test [10], 0%; in [11], 5.53%.

As for `CCNC(=O)[C@@H]1C[C@H](NC(=O)c2ccccc2C#N)CN1CCCSC`, the Percent Effect is -6.15% in test [1]; -2.74% in [2]; -0.485% in [3]; 8.44% in [4]; 0.794% in test [5]; 0.399% in test [6]. Also, the Percent Effect in test [7] is 11.4%; in test [8], -3.71%; in test [9] it was 2.08%; in test [10], 18.5%; in [11], 1.18%.

As for `Cc1cccc(-c2ccc(C(=O)NCC3CCOC3)c(=O)[nH]2)c1` (stereo not drawn), the Percent Effect in test [1] was -2.02%; in test [2] it was 10.8%; in [3], -7.21%; in [4] it was 7.34%; in [5], -0.472%; in [6], -4.41%. Besides, the Percent Effect in test [7] was -0.18%; in test [8], 12.2%; in test [9], 5.42%; in test [10] it was 11.1%; in test [11] it was -8.03%.

Take `O=C(Nc1cnn(CCN2CCOCC2)c1)c1ccccn1`: the Percent Effect is -3.13% in test [1]; 10.5% in test [2]; 3.43% in [3]; 9.01% in [4]; 3.38% in test [5]; 0% in test [6]. Moreover, the Percent Effect is 5.85% in test [7]; -7.34% in [8]; 5.39% in test [9]; 12.2% in test [10]; 0.887% in test [11].

Take `O=C(c1cccc(=O)[nH]1)N(Cc1ccsc1)CC1CCCO1` (stereo not drawn): the Percent Effect in test [1] is -0.641%; in [2], 10.8%; in test [3] it was -7.24%; in [4], 6.17%; in [5], -0.386%; in test [6], 2.86%. Further, the Percent Effect is 12.8% in test [7]; 11.3% in test [8]; 7.94% in test [9]; 17.1% in [10]; -1.82% in test [11].

As to `CCn1cnnc1C1CCN(C(=O)c2ccc(Cl)s2)CC1`, the Percent Effect is -3.49% in [1]; 17.7% in test [2]; 1.65% in test [3]; 2.56% in test [4]; -0.661% in [5]; 2.66% in test [6]. Also, the Percent Effect in [7] is 5.98%; in test [8], -19.1%; in test [9] it was 4.43%; in test [10], 11.4%; in test [11], -3.04%.
